Results as given in PubChem BioAssay (EPA / NIEHS).
A structure can be active in one record and inactive in another. Active and inactive are the calls of the source. Rule for the calls: active = hit-call score of the fitted dose curve at least 0.9, where 1 is the maximum; inactive = score below 0.9.

Legend:
[1] = APR_HepG2_CellLoss_72hr: Apredica 72-hour HepG2 Assay for Cell Loss (AID 2282915); conditions: high-content imaging
In short: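 HepG2 cells were exposed for 72 hr to compounds at 0.39–200 uM (ten concentrations, duplicate) in 0.5% v/v final DMSO. Nuclei were stained with Hoechst 33342 after 3.7% formaldehyde fixation, imaged at 20x, and counted; fits bidirectional versus DMSO.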

[2] = APR_HepG2_P-H2AX_72hr: Apredica 72-hour HepG2 Assay for H2AX Phosphorylation (AID 2282916); conditions: imaging, actives raise or lower the signal;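 note: phospho-histone H2A.x immunostain intensity per cell marking DNA damage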
In short: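 Phospho-H2A.x imaging endpoint in HepG2 after 72 hr compound exposure (0.39–200 uM, duplicate wells). Activity derived by bidirectional curve fitting with DMSO as baseline.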

[3] = APR_HepG2_MitoMembPot_72hr: Apredica 72-hour HepG2 Assay for Mitochondrial Membrane Potential (AID 2282917); conditions: imaging, actives raise or lower the signal
In short: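 HepG2 cells exposed 72 h to compounds at 0.39–200 uM (0.5% v/v DMSO, duplicates); MitoTracker Red CMXRos 250 nM loaded 30 min before 3.7% formaldehyde fixation, imaged by HCS fluorescence. Bidirectional fit versus DMSO.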

[4] = APR_HepG2_MitoticArrest_72hr: Apredica 72-hour HepG2 Assay for Mitotic Arrest (AID 2282918); conditions: high-content imaging, actives raise or lower the signal
In short: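 HepG2, 72 hr exposure, 0.39–200 uM in duplicate, 0.5% v/v DMSO final. Formaldehyde-fixed, Triton-permeabilized, anti-phospho-histone H3/FITC plus Hoechst. ArrayScan imaging at 20x; curves fit bidirectionally against DMSO baseline.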

[5] = APR_HepG2_MicrotubuleCSK_72hr: Apredica 72-hour HepG2 Assay for Microtubule CSK Stabilty (AID 2282919); conditions: HepG2 microtubule cytoskeleton, high-content imaging, actives raise or lower the signal
In short: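 Ten-point dosing (0.39–200 uM, 0.5% DMSO) of HepG2 for 72 hr, with taxol as the cytoskeletal positive control. The cells were formaldehyde-fixed and then stained with alpha-tubulin/Cy5 and Hoechst. Imaging at 20x used a −2 um Z offset for tubulin.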

[6] = APR_HepG2_P-H2AX_24hr: Apredica 24-hour HepG2 Assay for H2AX Phosphorylation (AID 2282920); conditions: high-content imaging, actives raise or lower the signal
In short: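 HCS fluorescence imaging of phospho-H2A.x immunostain (with Hoechst 33342 nuclear counterstain) in HepG2 after 24 hr compound exposure; 10 concentrations, 0.39–200 uM, duplicate wells, 0.5% v/v DMSO. Gain or loss of signal fitted relative to DMSO baseline.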

[7] = APR_HepG2_StressKinase_72hr: Apredica 72-hour HepG2 Assay for Stress Kinase (AID 2282921); conditions: HepG2 stress kinase (phospho-c-Jun) imaging, actives raise or lower the signal
In short: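 Stress kinase signal reflects nuclear phospho-c-Jun staining in fixed, permeabilized cells exposed 72 h to compound at 0.39–200 uM; DMSO-normalized, fitted for increases or decreases.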

[8] = APR_HepG2_StressKinase_24hr: Apredica 24-hour HepG2 Assay for Stress Kinase (AID 2282922); conditions: HepG2 stress kinase (phospho-c-Jun) imaging, actives raise or lower the signal
In short: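 After 24 hr compound treatment (up to 200 uM, final DMSO 0.5% v/v), HepG2 cells are fixed and multiplex-labeled; phospho-c-Jun intensity is captured by high-content fluorescence imaging and analyzed relative to DMSO.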

[9] = APR_HepG2_p53Act_72hr: Apredica 72-hour HepG2 Assay for p53 Activation (AID 2282923); conditions: high-content imaging, actives raise or lower the signal;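 note: average cellular p53 protein immunofluorescence intensity in HepG2 cells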
In short: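 Fixed-cell p53 staining (sheep primary, Cy5 secondary) measured by fluorescence imaging following 72 hr treatment at 0.39–200 uM in 0.5% DMSO; DMSO served as negative control and baseline.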

[10] = APR_HepG2_MitoMass_72hr: Apredica 72-hour HepG2 Assay for Mitochondrial Mass (AID 2282924); conditions: high-content imaging, actives raise or lower the signal;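 note: MitoTracker Red CMXRos stain intensity per cell imaged as mitochondrial mass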
In short: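 Steps: treat HepG2 72 hr (0.39–200 uM, duplicate wells); load MitoTracker Red CMXRos, 250 nM, 30 min; fix with 3.7% formaldehyde, permeabilise with 0.5% Triton X-100; capture images, nuclei via Hoechst 33342; fit bidirectionally against DMSO.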

[11] = APR_HepG2_NuclearSize_72hr: Apredica 72-hour HepG2 Assay for Nuclear Size (AID 2282925); conditions: high-content imaging, actives raise or lower the signal
In short: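 Compounds (0.39–200 uM, final DMSO 0.5%) were applied to HepG2 for 72 hr. Cells were then formaldehyde-fixed, permeabilized and labelled with Hoechst 33342. Nuclear diameter was quantified from six images per well.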

[12] = ATG_CRE_CIS: Attagene CIS-FACTORIAL HepG2 Assay for human cAMP Responsive Element (CRE) binding protein 3 (AID 2282926); conditions: HepG2 CRE cis-reporter, Attagene multiplexed mRNA; actives raise or lower the signal
In short: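 Readout: fluorescently labelled reporter transcripts resolved by capillary electrophoresis after RT-PCR, taken 24 h post-dosing in transfected HepG2. Endogenous transcription factor activity drives each cis-element reporter; gain or loss of signal fitted relative to DMSO control.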

[13] = biological target: CCAAT/enhancer-binding protein beta (Homo sapiens) (UniProt P17676); experiment: ATG_C_EBP_CIS: Attagene CIS-FACTORIAL HepG2 Assay for human CCAAT/Enhancer Binding Protein (C/EBP) beta (AID 2282927); conditions: HepG2 Attagene cis-factorial transcription factor reporter; actives raise or lower the signal
In short: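 Following a 24 h incubation with test chemical, transfected HepG2 cells yielded RNA whose reporter transcripts were quantified by RT-PCR and fluorescent capillary electrophoresis, with DMSO serving as baseline for bidirectional fitting.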

[14] = ATG_CMV_CIS: Attagene CIS-FACTORIAL HepG2 Assay for human CMV (Internal Marker) (AID 2282928); conditions: HepG2 CMV promoter reporter, transcription factor profiling; actives raise or lower the signal;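 note: endpoint acts as a background internal control marker rather than a target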
In short: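 Reporter transcripts from transfected HepG2 cells are isolated after 24 h of chemical dosing, reverse-transcribed and amplified. Fragments labeled with 6-FAM are cut with HpaI and quantified by capillary electrophoresis; DMSO defines baseline.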

[15] = ATG_DR4_LXR_CIS: Attagene CIS-FACTORIAL HepG2 Assay for human Liver X Receptor (LXR), DR4 submotif (AID 2282929); conditions: HepG2 Attagene DR4 cis-reporter, mRNA transcription; actives raise or lower the signal
In short: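 Endogenous factor activity at a DR4 cis-element is read as reporter mRNA in transiently transfected HepG2 cells. Exposure lasts 24 h; transcripts are amplified, fluorescently labelled and sized by capillary electrophoresis, with DMSO as baseline.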

[16] = biological target: Aryl hydrocarbon receptor (Homo sapiens) (UniProt P35869); experiment: ATG_Ahr_CIS: Attagene CIS-FACTORIAL HepG2 Assay for human Aryl Hydrocarbon Receptor (Ahr) (AID 2282930); conditions: HepG2 AhR cis-factorial reporter transcription; actives raise or lower the signal
In short: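 Values derive from bidirectional fitting against DMSO negative control. Underlying signal: cis-element reporter mRNA in transiently transfected HepG2, harvested 24 h post-dose and measured by RT-PCR plus capillary electrophoresis.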

[17] = ATG_AP_1_CIS: Attagene CIS-FACTORIAL HepG2 Assay for human Activator Protein 1 (AP-1) (AID 2282931); conditions: HepG2 Attagene cis-factorial AP-1 reporter mRNA; actives raise or lower the signal
In short: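 Fluorescence of labelled PCR fragments separated by capillary electrophoresis gives reporter mRNA levels. HepG2 with transfected cis-regulated reporter units, 24 h exposure; DMSO serves as baseline for bidirectional curve fits.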

[18] = ATG_AP_2_CIS: Attagene CIS-FACTORIAL HepG2 Assay for human Activator Protein 2 (AP-2) (AID 2282932); conditions: HepG2 AP-2 cis-reporter, Attagene transcription factor profiling; actives raise or lower the signal
In short: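 Assay in transfected HepG2 with promoter-regulated reporters, 24 h incubation after dosing. Signal is reporter mRNA fluorescence (RT-PCR, capillary electrophoresis), analysed for both increases and decreases relative to DMSO controls.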

[19] = ATG_BRE_CIS: Attagene CIS-FACTORIAL HepG2 Assay for human Bone Morphogenetic Protein (BMP) Response Element (BRE) (AID 2282933); conditions: HepG2 BMP response element reporter, Attagene transcription factor profiling; actives raise or lower the signal
In short: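 A HepG2 multiplex reporter system measured inducible reporter mRNA 24 h post-dosing. Detection: RT-PCR, 6-FAM primer extension, HpaI digestion, capillary electrophoresis. Activity fitted bidirectionally relative to DMSO.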

[20] = biological target: Retinoic acid receptor alpha (Homo sapiens) (UniProt P10276); experiment: ATG_DR5_RAR_CIS: Attagene CIS-FACTORIAL HepG2 Assay for human Retinoic Acid Receptor Alpha (RARE), DR5 submotif (AID 2282934); conditions: HepG2 Attagene cis-factorial RARE DR5 reporter, mRNA; actives raise or lower the signal;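 for AC50: reporter responds to endogenous RAR alpha beta and gamma in HepG2 not RARA alone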
In short: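 Endpoint fitted in both directions relative to DMSO as negative control. It reflects DR5 cis-element reporter mRNA induction in transiently transfected HepG2 cells, measured 24 h after dosing through RT-PCR and fluorescent capillary electrophoresis.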

Measured: AC50

Sequence of CCAAT/enhancer-binding protein beta (Homo sapiens) (P17676 whole entry, looked up): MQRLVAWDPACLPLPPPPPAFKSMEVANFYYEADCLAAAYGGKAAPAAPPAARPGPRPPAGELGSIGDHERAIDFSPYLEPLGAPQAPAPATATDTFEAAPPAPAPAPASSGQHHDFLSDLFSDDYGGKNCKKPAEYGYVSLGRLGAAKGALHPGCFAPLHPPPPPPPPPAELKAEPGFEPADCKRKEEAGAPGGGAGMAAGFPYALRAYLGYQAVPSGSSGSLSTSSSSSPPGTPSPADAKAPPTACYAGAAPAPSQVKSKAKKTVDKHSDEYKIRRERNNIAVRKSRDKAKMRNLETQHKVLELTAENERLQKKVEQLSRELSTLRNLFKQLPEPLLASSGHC
Sequence of Aryl hydrocarbon receptor (Homo sapiens) (P35869 whole entry, looked up): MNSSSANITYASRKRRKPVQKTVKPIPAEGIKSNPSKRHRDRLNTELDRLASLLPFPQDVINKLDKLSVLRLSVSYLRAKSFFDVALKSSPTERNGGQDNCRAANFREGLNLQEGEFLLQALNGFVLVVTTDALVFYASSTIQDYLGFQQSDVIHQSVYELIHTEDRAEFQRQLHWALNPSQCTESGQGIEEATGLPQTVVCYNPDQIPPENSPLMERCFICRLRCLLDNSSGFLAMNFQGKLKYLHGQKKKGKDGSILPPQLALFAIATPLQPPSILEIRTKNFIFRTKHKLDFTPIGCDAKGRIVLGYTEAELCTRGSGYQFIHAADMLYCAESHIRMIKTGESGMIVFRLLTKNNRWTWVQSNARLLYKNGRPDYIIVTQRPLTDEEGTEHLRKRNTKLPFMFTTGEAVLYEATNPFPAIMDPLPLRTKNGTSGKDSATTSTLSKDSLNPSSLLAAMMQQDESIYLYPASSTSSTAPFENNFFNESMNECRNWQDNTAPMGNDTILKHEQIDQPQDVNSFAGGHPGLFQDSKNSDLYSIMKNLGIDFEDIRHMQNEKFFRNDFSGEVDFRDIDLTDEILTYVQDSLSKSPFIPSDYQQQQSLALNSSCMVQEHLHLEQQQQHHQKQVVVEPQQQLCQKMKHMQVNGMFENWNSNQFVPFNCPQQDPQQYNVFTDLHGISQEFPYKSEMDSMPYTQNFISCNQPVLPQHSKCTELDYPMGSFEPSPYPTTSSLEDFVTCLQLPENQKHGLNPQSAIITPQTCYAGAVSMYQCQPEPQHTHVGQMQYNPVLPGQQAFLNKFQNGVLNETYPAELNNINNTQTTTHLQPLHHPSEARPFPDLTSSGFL
Sequence of Retinoic acid receptor alpha (Homo sapiens) (P10276 whole entry, looked up): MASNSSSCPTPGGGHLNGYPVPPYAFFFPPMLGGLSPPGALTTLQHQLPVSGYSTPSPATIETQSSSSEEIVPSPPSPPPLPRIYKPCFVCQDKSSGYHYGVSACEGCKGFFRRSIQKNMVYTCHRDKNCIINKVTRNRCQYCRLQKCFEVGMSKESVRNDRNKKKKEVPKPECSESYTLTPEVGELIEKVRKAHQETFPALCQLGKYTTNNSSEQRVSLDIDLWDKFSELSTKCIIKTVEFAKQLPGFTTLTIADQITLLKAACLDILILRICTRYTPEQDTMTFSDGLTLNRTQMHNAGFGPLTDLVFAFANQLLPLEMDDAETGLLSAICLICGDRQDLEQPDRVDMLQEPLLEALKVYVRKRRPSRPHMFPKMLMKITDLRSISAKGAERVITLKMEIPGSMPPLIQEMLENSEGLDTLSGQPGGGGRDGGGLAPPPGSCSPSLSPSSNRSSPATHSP

COc1nc(C)nc(NC(=O)NS(=O)(=O)c2ccccc2Cl)n1
inactive: all assays above

CON(C)C(=O)Nc1ccc(Cl)c(Cl)c1
active: [3] 23.1 µM | [10] 67 µM | [14] 55.6 µM | [16] 27.4 µM [middle of 4 runs]
inactive: [1] | [2] | [4] | [5] | [6] | [7] | [8] | [9] | [11] | [12] | [13] | [14] | [15] | [17] | [18] | [19] | [20]

OC(c1ccc(Cl)cc1)(c1cncnc1)c1ccccc1Cl (stereo unspecified)
inactive: [2] | [3] | [4] | [6] | [7] | [8] | [9] | [10] | [11] | [12] | [13] | [14] | [15] | [16] | [17] | [18] | [19] | [20]
active: [1] 10.4 µM | [5] 167 µM | [14] 2.95 µM | [15] 13.1 µM | [17] 13.3 µM | [19] 19.8 µM | [20] 13.1 µM

COC(=O)N(OC)c1ccccc1COc1ccn(-c2ccc(Cl)cc2)n1
active: [1] 1.44 µM | [2] 25.5 µM | [3] 3.69 µM | [4] 39.9 µM | [5] 3.29 µM | [12] 0.532 µM | [13] 0.401 µM | [14] 0.457 µM | [15] 2.77 µM | [19] 0.743 µM | [20] 0.64 µM
inactive: [6] | [7] | [8] | [9] | [10] | [11] | [16] | [17] | [18]

O=C(Nc1ccccc1)Nc1ccnc(Cl)c1
active: [1] 53.8 µM | [3] 3.46 µM | [5] 32.5 µM | [12] 22.5 µM | [13] 50 µM | [14] 26.5 µM | [17] 16.3 µM | [19] 27.8 µM | [20] 88.1 µM
inactive: all other assays above
